Reference: PubChem BioAssay (EPA / NIEHS)
Where a structure was tested more than once in an assay, its records may differ in their call. The source made the active and inactive calls. How the source made its calls: active means hit-call score of the fitted dose curve at least 0.9, where 1 is the maximum; inactive means score below 0.9.

The compounds below were run on catalase (CAT), CAT (gene 847) (assay: LTEA_HepaRG_CAT: Life Technologies and Expression Analysis (LTEA) Assay for catalase (CAT) using HepaRG (AID 2283452;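 on AC50: TaqMan qRT-PCR signal normalized to ACTB GAPDH and POLR2A housekeeping genes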)). Settings: mRNA level, 48 h; actives raise or lower the signal.
Experimental: LTEA_HepaRG is a cell based, multiplexed-readout assay that uses HepaRG, a human liver cell line, with measurements taken at 48 hours after chemical dosing on a 96-well plate.LTEA_HepaRG_CAT is one of 102 assay component(s) measured in the LTEA HepaRG cell culture assay. It is a marker of Oxidative Stress.Data from the assay component LTEA_HepaRG_CAT was analyzed into 1 endpoint. This assay endpoint, LTEA_HepaRG_CAT, was analyzed with bidirectional fitting relative to DMSO as the negative control and baseline of activity. Using a type of inducible reporter, measures of mRNA induction for gain or loss-of-signal activity can be used to understand regulation of transcription factor activity. To generalize the intended target to other relatable targets, this assay endpoint is annotated to the catalase intended target family, where the subfamily is oxidative stress.
A total of 1060 chemcials from the ToxCast library were tested in eight-point concentration-response experiments. Cell culture and cytotoxicity assays were conducted at Thermo Fisher Scientific's Custom Services facility (Madison, WI). A single lot of human HepaRG cells (Thermo Fisher Scientific, Frederick, MD) was used for the cell culture experiments. 96-well format collagen type I coated plates of human HepaRG cells were prepared using established methods. Briefly, cryopreserved HepaRG cells were thawed, plated at a density of approximately 100,000 cells/well in HepaRG Thaw, Plate, and General Purpose media (HPRG770, Thermo Fisher Scientific), and incubated for 48 hours. 0.5% DMSO was selected as vehicle control to balance the requisite need of DMSO in HepaRG cultures to maintain differentiation (for example, baseline metabolism, proportions of hepatocytes vs. cholangiocytes), while enabling further hepatic receptor pathway activation (for example, PXR and CAR) in response to chemical exposure. 48 hours after plating, the culture medium was replaced with HepaRG Serum-Free Incudtion Media. Cells were exposed to each test chemical in duplicate and maintained in CO2 incubators for another 48 hours. Chemical plates were thawed to room temperature and 200x concentrations of treatment groups were prepared. 8-point conentration-reponse curves were made with the highest exposure at 100 uM, followed by half-log dilutions, all in 0.5% DMSO. Each test plate contained variouse controls, induction positive controls (1mM phenobarbital), cytotoxicity positive controls ([…] aflatoxin B1), vehicle controls (0.5% DMSO), and total lysis controls (0.5% DMSO). Cell morphology images were taken using an Essen IncuCyte FLR automated microscope, with six 96-well plates imaged in about 24 minutes. Images were captured and exported and JPEG files. Spent culture media was transfered to black-well plates for the LDH assay, and remaining media was sorted at -80 C for later use. Cells were treated with RLT buffer and frozen until shipped for gene expression analysis. Total RNA was isolated from the cell suspension in 75 uL of Buffer RLT (Qiagen, Germantown, MD 20874) by Quintiles/Expression Analysis (Durham, NC) using a custom isolation procedure. Total RNA from each plate well was transferred to a preamplification plate. Fluidigm's 96.96 Dynamic ArrayTM (Fluidigm, Amsterdam, the Netherlands) technology was used for gene expression analyses by quantitative reverse transcription polymerase chain reaction (qRT-PCR, performed by Quintiles/Expression Analysis, Durham, NC)89. Standard TaqManTM Assays (Applied Biosystems/ThermoFisher Scientific, Foster City, CA) were used to assess the expression of 93 genes selected based on their selectivity and sensitivity to important hepatic receptors known to be modulated by environmental chemicals; importance in human hepatocyte functionality; and hepatotoxicity. […]
In the case of `C[C@@H]1C[C@@H]([C@H](O)CC2CC(=O)NC(=O)C2)C(=O)[C@@H](C)C1`, the AC50 is reported as 12.4 µM (active).
In the case of `CC(=O)[O][Hg][c]1ccccc1`, the AC50 is reported as 13.3 µM (active).
With `CCC(=O)C(CC(C)N(C)C)(c1ccccc1)c1ccccc1` (configuration not stated) the outcome was “inactive”.
With `ClC1(Cl)C2(Cl)C3(Cl)C4(Cl)C(Cl)(Cl)C5(Cl)C3(Cl)C1(Cl)C5(Cl)C24Cl` (configuration not stated) the outcome was “inactive”.
In the case of `CN(C)N=O`, the outcome is reported as “inactive”.
In the case of `C=C(C)C(=O)[O][Sn]([CH2]CCC)([CH2]CCC)[CH2]CCC`, the outcome is reported as “inactive”.
For `CCC(C)(C)c1ccc(O)c(C(C)(C)CC)c1`, the outcome was “inactive”.
With `O=C(O)C(Cl)(Cl)Cl` the AC50 was 0.207 µM (active) and the outcome was “inactive”.
With `C=CC(=O)OCCCCCC(C)C` the outcome was “inactive”.
`Cc1ccccc1N` was tested, and the outcome was “inactive”.
With `O=C1C2(Cl)C3(Cl)C4(Cl)C(Cl)(Cl)C5(Cl)C3(Cl)C1(Cl)C5(Cl)C24Cl` (configuration not stated) the AC50 was 93.5 µM (active).
In the case of `CCOP(=S)(OCC)SCSP(=S)(OCC)OCC`, the outcome is reported as “inactive”.
In the case of `CC(C)(C)c1cc(O)ccc1O`, the outcome is reported as “inactive”.
In the case of `Oc1cccc2cccnc12`, the outcome is reported as “inactive”.
`CC(C)(C)CC(C)(C)c1ccc(O)cc1` was tested, and the AC50 was 2.44 µM (active).
With `COc1cc(-c2ccc(N)c(OC)c2)ccc1N` the outcome was “inactive”.
In the case of `CC(C)(c1ccccc1)c1ccc(O)c(C(C)(C)c2ccccc2)c1`, the AC50 is reported as 60.7 µM (active).
In the case of `Cn1sc(Cl)cc1=O`, the outcome is reported as “inactive”.
With `CCN1CCC2(CC1)COc1cc3c(cc12)N(C(=O)c1ccc(-c2ccc(-c4nnc(C)o4)cc2C)cc1)CC3` the AC50 was 21.1 µM (active).
In the case of `O=C(O)C(F)(F)C(F)(F)C(F)(F)C(F)(F)C(F)(F)C(F)(F)F`, the outcome is reported as “inactive”.
For `O=C(O)C(F)(F)C(F)(F)C(F)(F)C(F)(F)C(F)(F)C(F)(F)C(F)(F)C(F)(F)C(F)(F)C(F)(F)F`, the outcome was “inactive”.
With `O=[N+]([O-])c1ccc(O)c([N+](=O)[O-])c1` the AC50 was 13.2 µM (active).
In the case of `CC12CC1(C)C(=O)N(c1cc(Cl)cc(Cl)c1)C2=O` (configuration not stated), the outcome is reported as “inactive”.
In the case of `CCCCCCCCc1ccc(O)cc1`, the outcome is reported as “inactive”.
With `ClCC(Cl)CCl` the outcome was “inactive”.
In the case of `NC(=O)O`, the outcome is reported as “inactive”.
For `O=C(Nc1ccc2[nH]ccc2c1)c1cc2cc(F)ccc2n1Cc1cccc(F)c1`, the AC50 was 25.1 µM (active).
For `C[C@]12CCC(=O)C[C@@H]1CC[C@@H]1[C@@H]2CC[C@]2(C)[C@@H](O)CC[C@@H]12`, the outcome was “inactive”.
With `CC(C)(OO)c1ccccc1` the outcome was “inactive”.
For `O=c1[nH]c(=O)[nH]c(=O)[nH]1`, the outcome was “inactive”.
In the case of `CCOP(=S)(OCC)Oc1nc(Cl)c(Cl)cc1Cl`, the outcome is reported as “inactive”.
